In the library only some 19% were active in any assay of this set; here they are far more common.
TGFb inhibitor: TGF-b pathway inhibition. HepG2 CAGA-GFP TGF-b/SMAD3 reporter, GFP fluorescence, 18 h; TGF-beta stimulated, 500 pg/mL final. Potency, µM (series often up to 46.1 µM), without a hit: at the top dose activity, negative = inhibition, hits mostly inhibitors. actives 1.2% (n = 410,000). AID 588855; further: potency means the concentration at half of the fitted maximal effect; on the % scale 0 is the no-effect control and ±100 the full control effect; nearly all actives have a fitted effect of over 65% in size
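Inhibition of TGF-beta-driven CAGA-GFP reporter expression in HEPG2 cells is measured by cellular GFP fluorescence after 18 h stimulation with 500 pg/mL recombinant TGF-beta in 1% FBS medium at 37 degrees C.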
ASM inhibitor: blocks human secretory acid sphingomyelinase; P17405; actives 0.006% (n = 340,000); Potency, µM (series often up to 57.5 µM), without a hit: at the top dose activity change, negative = inhibition, most hits filed as inhibitors; placental ASM, HMU-PC fluorogenic substrate, 60 min; further: potency means the concentration at half of the fitted maximal effect
Target sequence (P17405 47-631 limits assumed): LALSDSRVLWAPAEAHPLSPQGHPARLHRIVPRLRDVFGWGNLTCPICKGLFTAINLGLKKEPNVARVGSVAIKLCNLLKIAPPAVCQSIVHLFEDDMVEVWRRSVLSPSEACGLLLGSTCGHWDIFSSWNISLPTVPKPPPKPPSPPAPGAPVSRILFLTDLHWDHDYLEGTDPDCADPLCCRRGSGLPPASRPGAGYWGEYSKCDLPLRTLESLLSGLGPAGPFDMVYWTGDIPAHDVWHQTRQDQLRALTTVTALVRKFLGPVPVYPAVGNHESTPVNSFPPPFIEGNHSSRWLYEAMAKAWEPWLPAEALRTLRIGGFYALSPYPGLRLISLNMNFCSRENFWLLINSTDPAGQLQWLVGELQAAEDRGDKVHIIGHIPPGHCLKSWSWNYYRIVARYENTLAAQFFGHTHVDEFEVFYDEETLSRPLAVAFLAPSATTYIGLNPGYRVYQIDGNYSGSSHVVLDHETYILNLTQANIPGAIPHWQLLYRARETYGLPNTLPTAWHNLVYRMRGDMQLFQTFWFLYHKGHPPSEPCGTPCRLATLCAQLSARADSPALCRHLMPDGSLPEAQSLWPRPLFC
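HMU-PC0 cleavage (9 uM final) by human placental ASM, 60 min at 37 °C following 10 min compound exposure at RT; stopped at pH 10, fluorescence Ex 386/Em 447 nm.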
TDP1 cell CPT: DT40-hTDP1 cell growth loss with CPT; actives 12% (n = 420,000); Potency, µM (series often up to 46.2 µM), without a hit: top-dose activity change, negative = growth inhibition, hits mostly inhibitors; AID 686979; chicken DT40 Tdp1-/-;hTDP1 cells + 20 nM CPT, ATP luminescence, 48 h; further: potency means the concentration at half of the fitted maximal effect; on the % scale 0 is the no-effect control and ±100 the full control effect; nearly all actives have a fitted effect of over 55% in size
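Chicken DT40 Tdp1-/- cells stably complemented with human TDP1 were seeded at 400 cells/well in medium containing 20 nM camptothecin, exposed to pin-transferred compounds, and grown at 37 °C for at least 48 hr. Viability was read as ATP luminescence.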
IL-1B inflam inh: inflammasome signaling inhibition, IL-1 beta readout. AID 743279. activity change, % at 57.5 µM. actives 4.7% (n = 360,000). THP-1 LPS/ATP IL-1B secretion, AlphaLISA, 16 h; active compounds read low; in the data active means activity change below about -50%; inconclusive means mostly about -30% to -49%; further: on the % scale 0 is the no-effect control and ±100 the full control effect
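Secreted IL-1B measured by AlphaLISA bead assay after 16 h compound exposure of THP-1 cells; compounds (final up to 57.5 uM) added 1 h before LPS (250 ng/mL) and ATP (1.25 mM) stimulation; lower signal means less secretion.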
DT40 TDP1 no CPT: qHTS for Inhibitors of human tyrosyl-DNA phosphodiesterase 1 (TDP1): qHTS in cells in absence of CPT; DT40 Tdp1-/- hTDP1 cells, no CPT, ATP luminescence, 48 h; Potency, µM (series often up to 46.2 µM), inactives show at the top dose activity change, negative = growth inhibition, hits mostly inhibitors; actives 15% (n = 420,000); AID 686978, 2013; further: potency means the concentration at half of the fitted maximal effect; on the % scale 0 is the no-effect control and ±100 the full control effect; nearly all actives have a fitted effect of over 55% in size
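Luminescent ATP content (CellTiter-Glo) served as the growth readout. Knockout chicken DT40 cells expressing human TDP1 were exposed to compounds without camptothecin for a minimum 48 hr at 37 °C.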
HepG2 viability: kills HepG2 cells in TGF-b inhibitor counter-screen. HepG2 CAGA-GFP viability, ATP luminescence, 18 h. Potency, µM (titrated, usually from 46.1 µM), for inactives: at the top dose activity change, negative = cytotoxicity, most hits filed as cytotoxic. actives 0.76% (n = 410,000). AID 588856; further: potency means the concentration at half of the fitted maximal effect
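HepG2 CAGA-GFP cells (1000/well, DMEM with 1% FBS) received compound, then TGF-beta at 500 pg/mL final, and were incubated 18 hours at 37 degrees C. Viability was read by CellTiter-Glo luminescence. Media-only wells were set as complete cell-killing and DMSO as no toxicity.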
The depositor's hits bear a star; i = inactive; ? = inconclusive; . = not tested or not shown. Unless noted, the call rests on the fitted dose curve; in most records, active means well fitted curve in the direction sought with a large enough effect; inconclusive means small, poorly fitted or top-dose-only effect, or another doubt; inactive means no such curve, though single readings can be large; an effect the other way counts as inactive or inconclusive.

SMILES	TGFb inhibitor	ASM inhibitor	TDP1 cell CPT	IL-1B inflam inh	DT40 TDP1 no CPT	HepG2 viability
CCc1ccc(NC(=S)N(Cc2ccccc2)Cc2ccccn2)cc1	?	-1%	12µM*	-60*	4.6µM*	-25%
CCN(CC)c1nn2c(=O)c(C(=O)NCc3cccc(OC)c3OC)cnc2s1	-11%	.	?	.	?	-21%
CCOC(=O)c1cc2c(=O)n3ccccc3nc2n(CC2CCCO2)c1=NC(=O)c1cc(C)cc(C)c1 (stereo unspecified)	-31%	.	0.16µM*	.	0.037µM*	-44%
Cc1cccc(NC(=O)CSc2nnc3scc(-c4ccccc4)n23)c1	-2%	.	?	.	21µM*	-17%
COc1ccc(-c2c(C)nc(N)nc2-c2ccc(OCc3ccc(C)cc3)cc2O)cc1OC	?	-6%	?	63	5.8µM*	-3%
Cc1cc(C)cc(SCc2noc(C(=O)NC(C)C)c2C(=O)NC(C)C)c1	-3%	-1%	-25%	6	-21%	-8%
COc1ccc(C(=O)Nc2c(N)nc[nH]c2=O)cc1	-2%	18%	23%	23	-10%	-23%
C=CCn1cc(C(=O)NCc2ccco2)c(=O)c2cc(S(=O)(=O)N3CCCCCC3)ccc21	?	-11%	21µM*	?	?	-46%
C/C=C/C1=CC(=O)C[C@H](c2ccc(F)cc2)C1	?	0%	?	?	?	-36%
CCCN(C/C=C/I)C1CCc2cccc(O)c2C1 (stereo unspecified)	.	.	?	.	15µM*	.
C[N+](C)(C)c1ccc(/C=N/Nc2nc(Cl)c(C#N)c(Cl)c2Cl)cc1	15%	-3%	?	7	23µM*	-5%
O=C(OCC(=O)N1CCCc2ccccc21)c1ccc(S(=O)(=O)C(F)F)cc1	0%	3%	7%	3	3%	-5%
O=C(c1ccncc1)N1N=C(c2ccc(Br)cc2)CC1c1ccccc1O (stereo unspecified)	?	-16%	?	-63*	?	-25%
COc1cccc(C(C(=O)NC(C)(C)C)N(Cc2ccc(C)cc2)C(=O)CCC(=O)Nc2cc(C)on2)c1OC (stereo unspecified)	4%	-8%	?	-11	?	-3%
Clc1cccc(Cl)c1Cn1c(-c2cccnc2Cl)nc2ccccc21	0%	-4%	?	-6	?	-32%
Cc1ccc(S(=O)(=O)N2CCCN(C(=O)CNC(=O)c3cccc(C)c3)CC2)cc1	1%	1%	-14%	-6	0%	11%
COc1ccc(-c2ccc3c(N)c(C(=O)Nc4cc(F)ccc4C)sc3n2)cc1	7%	.	?	.	15µM*	0%
COc1cccc(CC(=O)Nc2ccc3nc(Nc4cccc(C(F)(F)F)c4)cc(C)c3c2)c1	?	.	?	.	18µM*	-40%
CCOc1ccccc1OCCOCCOc1ccccc1[N+](=O)[O-]	-2%	0%	-27%	18	10µM*	0%
Cc1sc(NC(=O)c2ccccc2F)c(CN2CCCCC2)c1C	-1%	5%	21µM*	-28	23µM*	3%
O=C(OCc1cn([C@H]2CN(Cc3cccs3)[C@@H](c3ccccc3)C[C@@H]2O)nn1)c1ccccc1	?	.	18µM*	21	21µM*	-65%
CC(C(=O)N1CCOCC1)(c1ccccc1)c1ccccc1	?	1%	-4%	1	-21%	-16%
C=CCOc1ccc(C(c2c(C)n(C)n(-c3ccccc3)c2=O)c2c(C)n(C)n(-c3ccccc3)c2=O)cc1	-4%	-2%	-1%	-4	-30%	-9%
CN(Cc1cccs1)C(=O)/C=C/c1ccccc1[N+](=O)[O-]	3%	-1%	-4%	16	-28%	0%
CC(C)(C)OC(=O)N1CCC(C(=O)NCC2CCCO2)CC1 (stereo unspecified)	-4%	12%	5%	-6	-10%	-2%
SMILES	TGFb inhibitor	ASM inhibitor	TDP1 cell CPT	IL-1B inflam inh	DT40 TDP1 no CPT	HepG2 viability
CCc1ccc2[nH]c(=O)c(CN(Cc3cccnc3)Cc3nnnn3Cc3ccccc3)cc2c1	-13%	.	11µM*	.	20µM*	-7%
CC(SC1=NCCS1)C(=O)Nc1nnc(-c2ccc(F)cc2)s1 (stereo unspecified)	15%	22%	-9%	-53*	-22%	-12%
O=C(NC(=O)c1cccc(F)c1)Nc1ccc(-c2cc(C(F)(F)F)nn2-c2ccccc2)cc1	12%	.	-23%	.	-23%	-3%
Cc1ccc(N2C(=O)C(CC(=O)Nc3cccc(F)c3)N(C3CC3)C2=O)cc1 (stereo unspecified)	0%	-11%	4%	-22	2%	0%
CCCN(Cc1nnc(-c2ccccc2Cl)o1)C(=O)c1cc(S(=O)(=O)N2CCOCC2)ccc1F	-1%	0%	?	-26	?	-2%
CCc1cccc(NC(=O)c2ccc3c(c2)c(C)c(C)n3Cc2ccc(F)cc2)c1	?	.	15µM*	.	?	-56%
O=CNc1c(Br)cc2c(c1Br)Cc1cc(Br)ccc1-2	-16%	1%	-17%	10	-10%	1%
COc1ccc(C(=O)NCCn2cc(SCc3cccc(F)c3)c3ccccc32)cc1OC	?	.	9.2µM*	.	4.6µM*	-22%
CCN(CC)CCNC(=O)c1ccc2c(=O)n3nc(Nc4cccc(Cl)c4C)sc3nc2c1	-24%	.	4.6µM*	.	2.6µM*	-62%
NC(=O)C1Cc2ccccc2CN1C(=O)c1cc(C2CC2)nn1-c1ccccc1 (stereo unspecified)	-3%	3%	-27%	-16	-12%	-19%
COc1ccc(CC(=O)N2N=C(C)CC2(O)C(F)(F)F)cc1OC (stereo unspecified)	-6%	-2%	6%	15	-5%	13%
Cc1ccnc(NC(=O)c2ccc(S(=O)(=O)NCc3ccco3)cc2)c1	8%	3%	21µM*	-1	?	0%
CCN1CCN(c2ccc(S(=O)(=O)N3CCCCC3)cc2NC(=O)Cc2ccccc2)CC1	-23%	6%	-21%	-12	-13%	-54%
O=C(NC1CCCC1)C1CCCN(S(=O)(=O)c2cccc3cccnc23)C1 (stereo unspecified)	-1%	-3%	?	8	-23%	-5%
Cc1ccc(NC(=O)CN2C(=O)NC(C)(CC(C)C)C2=O)cc1F (stereo unspecified)	-1%	4%	-15%	-21	-25%	-15%
COc1ccc(NC(=O)CC2SC(=Nc3ccccc3)NC2=O)cc1 (stereo unspecified)	-24%	-2%	?	-25	?	-24%
CC(C)CN(C(=O)Cn1ccccc1=O)C1CCS(=O)(=O)C1 (stereo unspecified)	13%	2%	3%	-4	5%	3%

High-throughput results (PubChem BioAssay)
